Here are results for 40 compounds from PubChem BioAssay (NCI).

The panel holds about 83,000 compounds, 20% with a hit somewhere; the sample as a whole holds those more often.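 96-well plates, one dose, 48 hours. Percent growth reported; active if below 10.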 Active and inactive are the calls of the source.

For this test, the system named is KM12 colon. In words: NCI-60 one-dose screen, 48 h (100 = growth as untreated, 0 = no growth, -100 = all killed). Particulars: 10 µM unless noted.
As to `O=C(Nc1ccc(-n2cc(-c3ccncc3)c(-c3ccc(Cl)c(O)c3)n2)cc1)c1cc(C(F)(F)F)cc(C(F)(F)F)c1`, the growth is 28% (inactive).

Regarding `COc1ccc(C2CC(=O)c3c(O)cc(OC4OC(COC5OC(C)C(O)C(O)C5O)C(O)C(O)C4O)cc3O2)cc1O` (stereo not given), the growth was 124% (inactive).

As to `O=C(NCCNCCO)c1cc([N+](=O)[O-])cc([N+](=O)[O-])c1O`, the growth is 108% (inactive).

As to `O=Nc1ccc(O)c2ccccc12`, the growth was 14% (inactive).

Regarding `CC(=O)N1CCN(CCNC(=O)n2cc(-c3ccncc3)c(-c3ccc(O)c(Cl)c3)n2)CC1`, the growth is 103% (inactive).

Take `NC(=O)c1c(Nc2ccccc2)nn2cc(-c3nc4ccccc4s3)c(N)nc12`: the growth was 99.5% (inactive).

On to `CC(O)CN(CCO)CCN(CCO)CC(C)O` (stereo not given), for which the growth was 108% (inactive).

Regarding `COC(=O)c1ccc2[nH]c(O)c(C(=Nc3ccc(N(C)C(=O)CN4CCN(C)CC4)cc3)c3ccc(OC)cc3)c2c1`, the growth is 13.1% (inactive).

In the case of `c1ccc(C(=NNc2nc3ccccc3o2)c2ccccn2)nc1`, the growth was 24.6% (inactive).

`COC(=O)C(Cc1cnc[nH]1)N1CC(=O)N2[C@@H](c3ccccc3)SC[C@H]2C1=O` (stereo not given in full): the growth is 108% (inactive).

In the case of `COC(=O)c1ccc2[nH]c(O)c(C(=Nc3ccc(N(C)C(=O)CN4CCN(C)CC4)cc3)c3ccc4c(c3)OCO4)c2c1`, the growth is 4.89% (active).

For `Cc1ccc(NCc2cn(-c3ccc(C(=O)O)cc3)nc2-c2ccc(C(=O)O)cc2)cc1`, the growth is 93.9% (inactive).

Turning to `O=C(c1ccccc1)c1ccccc1-c1ccccc1`, the growth was 29.5% (inactive).

Regarding `CCCCCCC(C(=O)OCC)(C(=O)OCC)C1CCCCCC1`, the growth is 105% (inactive).

For `COC(=O)c1ccc2[nH]c(O)c(C(=Nc3ccc(N(C)C(=O)CN4CCN(C)CC4)cc3)c3ccc([N+](=O)[O-])cc3)c2c1`, the growth was 16.2% (inactive).

Consider `O=C1OC(c2ccc(-c3ccccc3)cc2)=C/C1=C/c1c2ccccc2cc2ccccc12`, for which the growth is 97.3% (inactive).

On to `O=C(O)c1ccc(-c2nn(-c3ccc(C(=O)O)cc3)cc2CNc2ccc(Br)cc2)cc1`, for which the growth was 98.1% (inactive).

As to `O=C(N/N=C\c1ccc(-c2ccc(Br)cc2)o1)c1cc2oc(-c3cccc(C(F)(F)F)c3)cc2[nH]1`, the growth was 74% (inactive).

Take `COC(=O)c1ccc2[nH]c(O)c(C(=Nc3ccc(N(C)C(=O)CN4CCN(C)CC4)cc3)c3ccc(N)cc3)c2c1`: the growth was 18.4% (inactive).

Take `COC(=O)c1ccc(C(=Nc2ccc(N(C)C(=O)CN3CCN(C)CC3)cc2)c2c(O)[nH]c3ccc(C(=O)OC)cc23)cc1`: the growth is 15.3% (inactive).

Regarding `Cc1ccc(C(C)C)c(OCc2ccc(C(=O)N/N=C/c3cccc(O)c3O)cc2)c1`, the growth is 36.1% (inactive).

With `O=C1Nc2c(c(=O)n(-c3ccccc3)c3ccccc23)C(c2ccc(Cl)cc2)N1` (stereo not given), the growth is 61.1% (inactive).

Take `O=c1c2c(c3ccccc3n1-c1ccccc1)NC(=S)NC2c1ccccc1` (stereo not given): the growth is 104% (inactive).

On to `COC(=O)c1ccc2[nH]c(O)c(C(=Nc3ccc(N(C)C(=O)CN4CCN(C)CC4)cc3)c3ccc(CCO)cc3)c2c1`, for which the growth was 18.5% (inactive).

For `CCCCn1c(Cc2ccc(OC)cc2)nc2cc(OC)c(OC)cc2c1=O`, the growth was 93.6% (inactive).

Regarding `Cc1[nH]n(C(=S)Nc2nc3cc(Cl)c(F)cc3s2)c(=O)c1N=Nc1ccc(F)c(Cl)c1`, the growth is 110% (inactive).

Regarding `Clc1ccc(N/N=C(\c2ccccc2)c2ccccn2)nc1`, the growth was 21.7% (inactive).

In the case of `c1ccc(Nc2ncc3c(n2)-c2cccn2CC3)cc1`, the growth was 27.9% (inactive).

Take `C=CCC(CCC(CC=C)C(=O)OCC)C(=O)OCC` (stereo not given): the growth was 99.8% (inactive).

For the compound `O=[N+]([O-])c1ccc(-c2ncc(-c3ccc(O)cc3O)[nH]2)cc1`, the growth was 112% (inactive).

With `CC(=O)OC1/C=C\CC/C=C\C1` (stereo not given), the growth was 103% (inactive).

In the case of `CCN(CC)CCCNc1c2ccc(Cl)cc2nc2ccc(OC)cc12`, the growth was 0.483% (active).

With `COc1cc(-c2nn(-c3ccc(NC(=O)Nc4cc(C(F)(F)F)cc(C(F)(F)F)c4)cc3)cc2-c2ccncc2)ccc1Cl`, the growth was 0.412% (active).

On to `CC(=O)Nc1nc(C)c(C(=O)NN)s1`, for which the growth was 102% (inactive).

Turning to `CC/C(=N\Nc1nc2ccccc2n1C)c1ccccn1`, the growth was 18.5% (inactive).

Take `CC(=O)OCC1O[C@@H](OC(C)=O)[C@@H](NC(=O)NS(=O)(=O)c2ccccc2)C(OC(C)=O)[C@@H]1OC(C)=O` (stereo not given in full): the growth was 105% (inactive).

Turning to `Cc1nc2c(nnn2-c2ccccc2)c2nc(-c3ccccc3)oc(=O)c12`, the growth is 118% (inactive).

In the case of `CCc1ccc(C(=Nc2ccc(N(C)C(=O)CN3CCN(C)CC3)cc2)c2c(O)[nH]c3ccc(C(=O)OC)cc23)cc1`, the growth is -60.8% (active).

Consider `C=C[C@]1(C)C=C2C(=O)[C@@]3(O)OC[C@@]4(CCCC(C)(C)C43O)C2(O)C(O)C1` (stereo not given in full), for which the growth is 89.4% (inactive).

For `CCOC(=O)c1c2c(cn1Cc1ccccc1)-c1oncc1CC2`, the growth was 104% (inactive).
